In PubChem BioAssay (NCATS):
Values joined by “and” are separate entries in the source; they are usually repeats but may differ in a detail not shown here. Equal entries are not always repeated. Results filed as inconclusive are left out. A number with no mark means an inactive call. Active and inactive are the calls of the source. Calls come from the whole dose curve; as a rule, active = well fitted inhibition curve with a large enough effect; inconclusive = small, poorly fitted or top-dose-only effect; inactive = flat fitted curve, though single readings scatter.

The compounds below were run on CRL-7250 (assay: Cytotoxic Profiling of Annotated Libraries Using Quantitative High-Throughput Screening (AID 1296008; note: nearly all actives have a fitted effect of over 60% in size)). Conditions: Five cell lines viability, CellTiter-Glo ATP luminescence, 48-72 h; max response: stronger effect = lower value.
How it was run: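 Compounds were pin-transferred onto cells and incubated 48 or 72 hr at 37 degree Celsius, 95% humidity. CellTiter-Glo was added, plates sat 10 min at room temperature, then ATP-coupled luminescence was imaged as the viability read-out.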
% is set by controls: 0 for no effect and ±100 for the full control effect; potency is the fitted concentration of half-maximal effect.

| SMILES | outcome | max response | Potency |
| --- | --- | --- | --- |
| CC(C)c1ccc2oc3nc(N)c(C(=O)O)cc3c(=O)c2c1 | inactive | – | – |
| c1cnc2cc3c(cc2n1)C1CNCC3C1 | – | -23.9% and -2.72% | – |
| Nc1nc(OCc2ccccc2)c2[nH]cnc2n1 | – | 0.448% | – |
| C[C@@H](N)C1CCC(C(=O)Nc2ccncc2)CC1 (stereo not given in full) | – | -11.2% | – |
| CCN(CC)CCOc1ccc(Cc2ccccc2)cc1 | – | -29.7% | – |
| O=C(NCCO[N+](=O)[O-])c1cccnc1 | – | -0.661% and -5.95% | – |
| Oc1ccc(OCc2ccccc2)cc1 | – | -0.407% and -9.61% | – |
| Cc1nc(Nc2ncc(C(=O)Nc3c(C)cccc3Cl)s2)cc(N2CCN(CCO)CC2)n1 | – | – | 83.3 nM (active) and 66.8 nM (active) and 259 nM (active) |
| Cc1ccc(C(=O)c2cc(O)c(O)c([N+](=O)[O-])c2)cc1 | – | -7.14% | – |
| CC1(C)NC(=O)N(c2ccc([N+](=O)[O-])c(C(F)(F)F)c2)C1=O | – | -12.3% | – |
| Cc1cc(=O)c2c(O)c3c(O)cc(=O)c4c3c3c(cc(O)c1c23)C(C)(C)C=4O | – | – | 3.66 µM (active) and 13.2 µM (active) |
| CNC[C@@H](O)[C@@H](O)[C@H](O)[C@H](O)CO | inactive | – | – |
| c1ccc2[nH]c(-c3cscn3)nc2c1 | – | -2.24% and 4.16% | – |
| Nc1ccc(S(N)(=O)=O)cc1 | – | -3.82% and 0.627% | – |
| CCOC(=O)c1c(C)n(C)c2ccc(O)cc12 | – | 3.97% and 0.808% | – |
